Assay results taken from the supplement of paper PMC6555819.

Key:
Test in all cases: PBM binding z-score (relative to random genomic background probes); higher = stronger binding; sequences stand for … in GC…GCGATTGACAGCGTAGAATGAAGG
[1] = test system: RARg:RXRa (NR concentration 270 nM, RXRa partner concentration 90 nM)
How it was run: (§1)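 Binding buffer was PBS pH 7.4 with 2% milk, 0.02% Triton X-100, 1 mM DTT, 0.2 mg/mL BSA and 0.4 mg/ml salmon testes DNA. In it, ligand-free nuclear receptor dimers were incubated 1 h on custom Agilent 4×180K protein-binding microarrays carrying double-stranded probes. Antibodies against each partner (one per run) detected binding, and z-scores were calculated against random background probes after regression normalization of scanned fluorescence.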

[2] = test system: RARg homodimer (NR concentration 270 nM)
How it was run: as §1

[3] = test system: RXRa DBDmut IVT, anti-RXR (DBD mutation: RXRa K156A/R161A, NR concentration 90 nM)
How it was run: as §1

[4] = test system: RXRa homodimer (NR concentration 180 nM)
How it was run: as §1

[5] = test system: THRa:RXRa (NR concentration 90 nM, RXRa partner concentration 90 nM)
How it was run: as §1

[6] = test system: THRa homodimer (NR concentration 90 nM)
How it was run: as §1

[7] = test system: VDR homodimer (NR concentration 270 nM)
How it was run: as §1

| Sequence | PBM binding z-score [1] | PBM binding z-score [2] | PBM binding z-score [3] | PBM binding z-score [4] | PBM binding z-score [5] | PBM binding z-score [6] | PBM binding z-score [7] |
| --- | --- | --- | --- | --- | --- | --- | --- |
| CCTACTGGGCCGTTCAGAGGTCATTGATCATATG | 3.7 | 2.47 | 0.516 | 3.46 | 2.86 | 1.42 | 2.97 |
| CCTGCGAGGTCATGGTCAGCTAATCTACAGTATG | 6.42 | 6.15 | 4.26 | 7.05 | 4.34 | 3.39 | 3.95 |
| ATATGTAGGTTAGCTGAGGTCATTCAGACTAGGC | 3.95 | 3.72 | 1.9 | 4.53 | 5.33 | 4.38 | 5.55 |
| TAGCCTAGTTCATTCAGGGGCCAGTATAGAAAGC | 3.6 | 1.34 | 2.96 | 0.328 | 1.68 | -0.0964 | 2.71 |
| CCAGACAGGTGAGAAGGTAACTCAGCCTCGATTA | 0.555 | 0.652 | 0.16 | 0.448 | 0.425 | 0.236 | 0.403 |
| AACGAAAGGTCGAAGGTGAGTATACCCACCCGAA | 4.5 | 3.96 | 1.05 | 5.29 | 2.16 | -0.462 | 0.527 |
| GCTGCTAGGTCAACTGATGGTCAACTAAAGCTCG | 5.53 | 5.66 | 1.57 | 2.94 | 2.91 | 1.01 | 0.0813 |
| TCTAGTTGGTCACGGAGGTCACAAACGACGGGTA | 4.49 | 5 | 0.949 | 4.62 | 3.39 | 2.07 | 2.78 |
| TAGCCTAGGTCGTTCAGGGGCCAGTATAGAAAGC | 3.43 | 1.27 | 0.406 | 0.583 | 2.04 | -0.169 | 0.675 |
| CGAACGAGGTCATGAGTTGATAGCAAATGCCGAT | 6.18 | 6.02 | 4.6 | 6.87 | 4.26 | 3.07 | 4.41 |
| CAAACTAGGTCAAGGTCTAAGTCGGTTTGTGCCA | 3.81 | 4.71 | 1.44 | 2.49 | 3.15 | 1.57 | 1.14 |
| ACTCGGAGGACAAAGGTCAGGGCTACGCCAGTGA | 6.45 | 5.95 | 0.934 | 6.71 | 3.63 | 1.02 | 1.33 |
| CCTACTGGGCCATTCAGAGGGCATTGATCATATG | 1.43 | 0.891 | -0.189 | 0.134 | 0.0655 | -0.325 | 0.582 |
| TCGCCTAGGTCATGGGCCAGTATACCACGCGAAC | 4.24 | 4.78 | 1.21 | 3.7 | 3.15 | 1.58 | 0.535 |
| CCTACTGGGCCAAAAAGTTCATTGATGCCGATAA | 1.48 | 1.8 | 1.51 | 0.748 | 0.849 | -0.23 | 4.38 |
| TTGCCAAGGTGAAAGGTCGTTGATGCACGCCTTG | 4.33 | 2.25 | 0.468 | 5.91 | 3.3 | 0.784 | 1.34 |
| CGAACTAGGTCATTGACAGGACAGTGGATAGTAA | 4.35 | 4.34 | 2.35 | 2.59 | 2.76 | 0.809 | 1.22 |
| GATATAGGGTCAGCTAGAGGCCAGAGTATGGAAA | 6.81 | 5.11 | 1.67 | 4.63 | 3.42 | 0.95 | 0.867 |
| CGAACAAGGTCACCAGGACAGTGAAGAGGTTGGA | 6.81 | 6.95 | 3.8 | 7.03 | 4.15 | 3.1 | 2.83 |
| ACTCGGTGGACAAAGGTCAGAGCTACGCCAGTGA | 4.58 | 4.49 | 0.0487 | 4.44 | 2.45 | -0.204 | 0.332 |

| Sequence | PBM binding z-score [1] | PBM binding z-score [2] | PBM binding z-score [3] | PBM binding z-score [4] | PBM binding z-score [5] | PBM binding z-score [6] | PBM binding z-score [7] |
| --- | --- | --- | --- | --- | --- | --- | --- |
| CATACAGGGTCGGCTAGGCCAGAGTAGGGACGGC | 0.866 | 1.16 | -0.309 | 0.983 | 0.966 | -0.41 | 0.745 |
| GGAACGAGGTCATTCGAGTTGATAGCATGGCGAT | 6.09 | 6.21 | 4.87 | 7.11 | 4.76 | 2.26 | 6.31 |
| AGAATGAGGTCACCAAAGATCAGGGAAACGCTTG | 6.82 | 7.16 | 4.12 | 7.51 | 4.63 | 3.75 | 3.69 |
| TCTATTAGTTGATTAGGGCAACCGAAACAGCGGA | 0.66 | 0.733 | 1.18 | 0.678 | 0.697 | 0.563 | 0.736 |
| CAAACTAGGTCACAAAAGGTCAAAGTCGAATGAC | 7.42 | 8.02 | 2.52 | 7.78 | 4.76 | 2.22 | 3.98 |
| CAAACTAGTTCAAGAGGTCAAAGTCCGCTTCCCG | 6.53 | 5.81 | 3.18 | 7.43 | 3.77 | 1.92 | 4.98 |
| TATTCAGGGTCAAAGGCCAGAGTACGAATGTCGA | 6.24 | 5.27 | 3.3 | 7.75 | 3.83 | 1.25 | 3.62 |
| ATATGTAGGATAGCTGGGGTCATTCAGACTAGGC | 3.3 | 2.31 | 1.61 | 4.92 | 4.2 | 3.17 | 5.01 |
| CGAACGAGGTCAAAGGACAGTGAAAGGCGACGTA | 6.46 | 6.17 | 4.61 | 6.91 | 3.88 | 1.79 | 3.52 |
| CGTTCAAGGTCAAAGGTCAGTGAAGAGATGACGG | 8.78 | 8.73 | 4.53 | 10.3 | 5.04 | 3.34 | 3.81 |
| CCTACGGGGCCACGAAAGGTCATTGATTCAGTGA | 5.49 | 5.3 | 0.662 | 5.74 | 4.64 | 0.878 | 2.64 |
| ATATGTAGGTTATCTGGGGTCATTCAGACTAGGC | 4.51 | 3.58 | 2.58 | 5.88 | 5.46 | 3.91 | 5.88 |
| TCGAGTAGGTCACGGGGGCATTCAGGGATGAAGA | 6.77 | 6.69 | 2.23 | 6.31 | 4.48 | 1.6 | 3.74 |
| ATATGTAGGTTAGGGGTCATTCAGGTTGGTTCGC | 5.63 | 4.38 | 2.85 | 7.75 | 3.99 | 2.88 | 6.78 |
| GATACAGGGTCGGCTAGAGGCCAGAGTATGGAAA | 4.14 | 1.5 | -0.0719 | 1.49 | 1.22 | -0.62 | 0.35 |
| CCTACTGGTCCAAGGTCATTGATCAGTCAAAGCA | 3.84 | 3.4 | 2 | 3.96 | 3.59 | 3.48 | 3.1 |
| AGTCAAAGTTCAGGACGAGGTAACGTTAAGCACG | 4.79 | 4.82 | 3 | 2.87 | 3.83 | 1.82 | 2.56 |
| CGAACTAGGTCATTGACAGGACAATGAATAGTAA | 4.78 | 4.69 | 2.44 | 2.79 | 2.91 | 0.699 | 1.62 |
| CCGAGTTGGTCAAGGTCACACACGCTATAGGTAC | 4.58 | 4.8 | 3.18 | 4.46 | 4.24 | 4.39 | 4.74 |
| ACTTACGGGTCTACGAGGTTATAGCACGCGTATA | 0.863 | 0.586 | 0.937 | 1.32 | 1.83 | 0.82 | 1.55 |

| Sequence | PBM binding z-score [1] | PBM binding z-score [2] | PBM binding z-score [3] | PBM binding z-score [4] | PBM binding z-score [5] | PBM binding z-score [6] | PBM binding z-score [7] |
| --- | --- | --- | --- | --- | --- | --- | --- |
| TCTTGTAGATCGATAGAGGTTAAGAAAGTGCGCT | 0.525 | 0.389 | 0.591 | 1.1 | 1.48 | -0.46 | 0.0902 |
| CCGACTGGGGCAAGGTCACCATAACGCACAGCCA | 4.32 | 4.45 | 0.549 | 4.37 | 3.66 | 2.7 | 2.02 |
| GCTTACGGGTCCAAGGTTATAGCATGAATAGAAT | 0.631 | 0.599 | 2.18 | 0.914 | 1.34 | 0.551 | 1.97 |
| AGTCAAACTTCAGGACGAGGTAACGTAAAGCACG | 0.505 | 0.586 | -0.343 | 0.511 | 2.44 | 1.77 | -0.0917 |
| AGTCAAAGTTCATCTAGGTAACATAAGATATGCT | 5.69 | 6.1 | 4.79 | 4.84 | 3.19 | 0.324 | 5.55 |
| TACCCTAGGTCATGGGCCAGTATACCACGCGAAC | 4.53 | 4.92 | 0.55 | 4 | 3.26 | 2.22 | 1.35 |
| TAGCCTAGGTCATGCGGCCCAGTATAGTGTCGGC | 3.79 | 4.07 | 0.176 | 2.87 | 2.89 | 0.868 | 0.276 |
| ATCGAAAGGTCTAAGGTGAGTATACCCACCCGAA | 1.27 | 1.29 | -0.301 | 1.25 | 2.28 | 1.67 | 0.152 |
| CGTCCAAGGTTAAGGTCAGTGAAAGAGACTCGAA | 4.2 | 4.7 | 1.71 | 3.45 | 3.83 | 3.83 | 1.79 |
| CCTAGTTGGTCAAGGTCACACCCGCTATAGGTAC | 4.26 | 4.56 | 1.78 | 4.2 | 3.94 | 4.24 | 3.57 |
| CCTACTGGGCCAAAAAGGTCATTGATGCCGATAA | 4.72 | 4.42 | 0.661 | 5.23 | 3.12 | 0.474 | 2.01 |
| CTATGTAGGTTACGGGGGTCATTCAGTTTGAAAG | 5.91 | 4.59 | 2.61 | 6.14 | 4.12 | 2.03 | 5.93 |
| CACACTAGGTCACAGAGGTCAAAGTCCGTGCGTA | 7.55 | 8.04 | 3.26 | 8.19 | 4.84 | 3.29 | 7.03 |
| CTATGTAGGTTAGGGGGGTCATTCAGTTTGAAAG | 5.7 | 4.91 | 3.23 | 5.83 | 4.21 | 3.25 | 6.97 |
| AATACAAGGTCATCGTAGGCCAGAGTACGCACAG | 6.21 | 6.23 | 3.94 | 6.37 | 4.47 | 2.74 | 4.03 |
| AGAATGGGGTTACCAAAGATCAGGGAAACGCTTG | 2.9 | 1.43 | 1.25 | 4.79 | 3.07 | 0.513 | 0.217 |
| CCTACTGGGCCATTCAGAGGTCAATGATCATATG | 4.55 | 3.43 | 0.406 | 3.05 | 2.97 | 1.32 | 1.44 |
| AGTCAAAGTGCATCTAGGTAACGTAAGATATGCT | 1.07 | 1.23 | 1.55 | 0.663 | 1.31 | -0.154 | 0.36 |
| CGTCCAAGGACAATGCTAGGTCAGTGAAAGCATT | 1.34 | 1.85 | 0.603 | 0.146 | 2.91 | 1.91 | 0.161 |
| AGAATGGGGTTATACGTAGATCAGGGAAGAAAGT | 2.66 | 0.984 | 2.16 | 4.17 | 2.8 | 1.53 | 1.86 |
